Compound activity: PubChem, National Center for Advancing Translational Sciences (NCATS)
Sm TGR block = inhibitors of Schistosoma mansoni thioredoxin glutathione reductase. Q962Y6. purified TGR, DTNB reduction, TNB absorbance 405 nm. Potency, µM (top dose mostly 114 µM), inactives show at the highest dose activity change, negative = inhibition, usual class: inhibitors. actives 3% (n = 360,000). AID 485364; note: potency is the fitted concentration of half-maximal effect; % is set by controls: 0 for no effect and ±100 for the full control effect; nearly all actives have a fitted effect of over 60% in size
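TGR 20 nM + NADPH 100 uM (dispensed conc.), cpd preinc 15 min RT; start with NADPH (500 uM addition) then DTNB (15 mM addition). Kinetic TNB absorbance, 405 nm filter. Four-parameter Hill fit across titration.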
HCV inh = HCV inhibition; Huh7.5.1 HCVcc-Cre infection, luciferase reporter, 44 h; Potency, µM (series often up to 41.8 µM), without a hit: at the top dose activity change, negative = inhibition, usual class: inhibitors; actives 3.4% (n = 340,000); AID 651820; note: potency is the fitted concentration of half-maximal effect; % is set by controls: 0 for no effect and ±100 for the full control effect
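Cells seeded at 1,000/well and cultured 4 h, then compounds added followed by HCVcc-Cre virus (~0.5 moi). After 44 h further culture, luciferase substrate was added, plates held 15 min at room temperature, and luminescence read for 15 sec.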
HCMV inh = inhibitors of human cytomegalovirus. HFF cells, HCMV-luciferase reporter, 72 h; hits give low values. AID 1259415. actives 4.5% (n = 410,000). activity change, negative = inhibition, % at 57.5 µM; in the data active = activity change below about -60%; inconclusive = no clear call, values can overlap the other calls; inactive = above about -39%; note: % is set by controls: 0 for no effect and ±100 for the full control effect
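Luciferase read-out from HCMV-luciferase-infected HFFs (MOI 1 PFU/cell) 72 h post infection at 37C; compounds added after 16 h cell attachment; activity normalized between buffer-only basal and Salinomycin (10uM) inhibitor controls.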
SARS PLpro yeast = SARS-CoV PLP inhibition in yeast. S. cerevisiae expressing SARS-CoV PLpro, growth rescue. Potency, µM (series often up to 32.9 µM), inactives show at the highest dose activity, positive = growth rescue, most hits filed as activators. actives 0.19% (n = 330,000); calls by dose curve; note: potency is the fitted concentration of half-maximal effect; 0% is about no effect; nearly all actives have a fitted effect of over 55% in size
Pf growth 48h = inhibits P. falciparum growth in the first generation, 48 h; P. falciparum luciferase growth in erythrocytes, 48 h; Potency, µM (highest dose often 28.7 µM), inactives show at the top dose activity change, negative = inhibition, usual class: inhibitors; actives 5.9% (n = 310,000); note: potency is the fitted concentration of half-maximal effect; % is set by controls: 0 for no effect and ±100 for the full control effect
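First compound was added to culture medium, then infected red cells at 0.1% parasitemia and 2% hematocrit (final). After incubation at 37 C under 5% CO2, luciferase detection reagent was dispensed and light output recorded.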
Pf growth 96h = inhibits malaria parasite growth, 96 h | P. falciparum luciferase reporter growth, 96 h | Potency, µM (top dose mostly 28.7 µM), without a hit: at the highest dose activity change, negative = inhibition, usual class: inhibitors | actives 6.9% (n = 320,000) | AID 504834; note: potency is the fitted concentration of half-maximal effect; % is set by controls: 0 for no effect and ±100 for the full control effect
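Two parasite generations (96 h, 37 C, 5% CO2) of compound exposure in infected erythrocytes (0.05% parasitemia, 2% hematocrit). Luciferase-reporter P. falciparum; decreased luminescence indicates inhibited growth, aimed at apicoplast-acting delayed death.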
An asterisk follows results filed as active; ? = inconclusive; / = not tested or not shown; [ ] = dose if it differs, or a comment. Shown are actives, neighbours in structure and some others; about 15% of the full set was active somewhere. Unless noted, calls come from the whole dose curve; as a rule, active = well fitted curve in the direction sought with a large enough effect; inconclusive = small, poorly fitted or top-dose-only effect, or another doubt; inactive = no such curve, though single readings can be large; an effect the other way counts as inactive or inconclusive.

SMILES | Sm TGR block | HCV inh | HCMV inh | SARS PLpro yeast | Pf growth 48h | Pf growth 96h
CCCCCCN(C(=O)CCCCCN1C(=O)NC(c2ccc([N+](=O)[O-])cc2)C(C(=O)OCc2ccccc2)=C1C)C(C(=O)NCCCC)C1CCCCC1 (centres undefined) | / | 14.5% | -8.6 | 1.1% | / | /
O=C(O)c1ccccc1NC(=O)c1ccccc1Nc1ccccc1 | -2.1% | 3.5% | -69.8* | -11.8% | 0.0% | -2.6%
O=C(Nc1ccc(S(=O)(=O)N2CCCCCC2)cc1)c1[nH]ncc1[N+](=O)[O-] | -19.3% | / | -86.7* | -4.3% | ? | ?
Cc1c(CCO)c(=O)[nH]n1S(=O)(=O)c1ccc(F)cc1 | -1.7% | 11.6% | -13.5 | -1.2% | 5.1% | 44.5%
CCOC(=O)C(Cc1ccccc1)(Nc1ccccc1OC)C(O)c1ccc(C#N)cc1 (centres undefined) | / | / | -66.3* | / | / | /
COc1ccccc1N1CCN(S(=O)(=O)c2c(C(=O)N3CCOCC3)c(C)n(C)c2C)CC1 | 9.2% | -5.8% | 20.5 | 1.2% | 33.9% | 12.0%
O=C(/C=C/c1ccccc1)Nn1c(-c2cccs2)nc2ccccc2c1=O | -3.7% | -14.9% | -60.9* | -12.3% | 4.6% | -5.0%
CCCn1nnc(NC(=O)c2ccc(-c3cccc(Cl)c3)o2)n1 | -38.9% | ? | 6.0 | -4.3% | 57.6% | ?
Cc1ccc(NC(=O)C/C(N)=N/OC(=O)Nc2cccc(C)c2)cc1 | -2.8% | -6.2% | 58.4 | -5.3% | 35.5% | 37.6%
N#CCC(=O)Nc1ccc(C(=O)NNC(=S)NC2CC2)cc1 | -8.4% | -11.7% | -96.6* | 1.1% | 36.0% | 40.3%
COC(=O)c1cc(OC)c(OC)cc1NC(=O)CCc1ccc(C)o1 | -24.8% | ? | -10.0 | -0.8% | 10.4µM* | 17.0%
COC(=O)[C@@]1(Cc2ccc(OC)cc2)[C@H]2c3cc(C(=O)N4CCCC4)n(CCSCCO)c3C[C@H]2CN1C(=O)c1ccccc1 | -28.8% | -11.6% | / | 0.8% | 1.04µM* | 1.65µM*
O=C(Cn1cnnn1)NC1CCCN(Cc2ccccc2F)C1 (centres undefined) | 5.4% | 0.5% | ? | 4.1% | 15.5% | 5.22µM*
CCc1ccccc1N(C)S(=O)(=O)c1ccc2c(c1)C(C)(C)C(=O)N2C | 24.7% | / | -22.7 | / | / | /
Cn1c(/C=C/c2ccc([N+](=O)[O-])o2)nc2ccccc2c1=O | ? | 2µM* | / | -19.9% | ? | ?
Cc1csc2nc(COC(=O)c3cccc(NC(=O)c4cccc(Cl)c4)c3)cc(=O)n12 | -13.4% | / | -21.2 | / | / | /
CC1(c2nnnn2C2CCCC2)CCC(=O)N1c1ccc2c(c1)OCCO2 (centres undefined) | / | / | 0.7 | / | / | /
COC(=O)C1=C(C)N(c2ccc(S(N)(=O)=O)cc2)C(=O)C1 | 0.0% | 10.3% | 23.9 | 4.4% | / | 85.6%
O=[N+]([O-])c1cccc(CN2CCN(Cc3ccc(Cl)cc3)CC2)c1 | 1.0% | 10µM* | -76.7* | -2.1% | 12.1% | 0.1%
CCn1c(NC(C)=O)nc2ccccc21 | 2.3% | 11.8% | -13.8 | -12.5% | 18.5% | ?
Cc1ccc(NC(=S)N2CCCC(c3nc4ccc(C)cc4[nH]3)C2)c(C)c1 (centres undefined) | 1.8% | 10µM* | -15.1 | -4.8% | 33.6% | 3.6%
CCc1nnc(NC(=O)c2ccc(S(=O)(=O)N(C)Cc3ccccc3)cc2)o1 | -20.8% | ? | -30.7 | -8.4% | 7.1% | 0.7%
COc1ccccc1C(=O)NCC(=O)OCC(=O)N(CC(C)C)c1c(N)n(Cc2ccccc2)c(=O)[nH]c1=O | -12.5% | 16.3% | 14.0 | -7.6% | -5.4% | 43.0%
Cn1nc(C(=O)NC2CCC(O)CC2)c2ccccc2c1=O (centres undefined) | 1.2% | 11.8% | -64.5* | 3.7% | 1.5% | 1.8%
CN1C[C@@H]2[C@@H]3C(=O)N(Cc4ccccc4)C(=O)[C@@H]3[C@](Cc3ccccc3)(C1=O)N2C(=O)c1ccc(Cl)cc1 | / | 4.3% | 3.5 | / | / | /
SMILES | Sm TGR block | HCV inh | HCMV inh | SARS PLpro yeast | Pf growth 48h | Pf growth 96h
O=C(NCC12CC3CC(CC(C3)C1)C2)c1cc2nc(-c3ccc(F)cc3)cc(C(F)(F)F)n2n1 | -2.6% | / | 1.6 | / | / | /
Cc1nn(C)c2c1c(C(F)(F)F)cc(=O)n2C(C)C(=O)NCc1ccccc1 (centres undefined) | 1.2% | / | -3.3 | / | / | /
COc1ccc(NC(=O)Nc2cccc3c2O[C@H](CN(C)C(=O)Nc2ccccc2)[C@@H](C)CN([C@H](C)CO)C3=O)cc1 | / | -3.1% | 8.9 | -0.4% | / | /
Cc1ccc(OC[C@H](O)[C@H](C)NC(C)C)c2c1CCC2 | -19.1% | -28.3% | 13.7 | / | 9.28µM* | ?
CC1(C)CC(=O)C2=C(C1)O[C@@]1(CCCCN3C(=O)c4ccccc4C3=O)Cc3ccccc3C2O1 | -27.9%[22.9 µM] | / | / | 1.3%[6.58 µM] | 1.69µM* | 1.69µM*
CN(C)CCCNC(=S)N1CCn2c(nc3ccccc32)C1 | -21.7% | 6.4% | -12.0 | -11.7% | -10.6% | ?
Cc1cc(Nc2ccc(C(C)C)cc2)n2ncnc2n1 | -6.7% | -6.5% | 12.8 | -10.0% | 1.04µM* | 20.3%
CC(C)c1ccc(NC(=O)CSc2n[nH]c(=O)n2-c2cccnc2)cc1 | ? | -3.9% | -3.7 | 0.2% | -3.3% | 13.1µM*
COCCn1c(C)cc(O)c(C(c2ccc(F)cc2)N2CCN(c3ccccc3)CC2)c1=O (centres undefined) | 3.16µM* | / | 3.0 | / | / | /
Cc1ccc2nc(-c3cc(N)cc(N)c3)oc2c1 | 50.1µM* | -10.5% | 22.0 | -8.4% | 21.6% | 38.5%
N=c1c(C(=O)NCC2CCCO2)cc2c(=O)n3ccccc3nc2n1C1CCCC1 (centres undefined) | 2.2% | -24.2% | 4.8 | -1.8% | -11.7% | -12.6%
CCn1c2ccccc2c2cc(CN3CCN(Cc4cc(OC)c(O)c(OC)c4)CC3)ccc21 | 35.5µM* | / | ? | / | / | /
COc1cc(C(C(=O)NC2CCCCC2)N(CCN2CCOCC2)C(=O)C2COc3ccccc3O2)cc(OC)c1OC (centres undefined) | -2.0% | -13.6% | 22.0 | -1.3% | -24.5% | 129.9%
O=C(Nc1ccc(Cl)c(Cl)c1)Nc1nccs1 | 15.0% | -29.0% | -66.3* | -4.7% | ? | -99.8%
Cn1c(=O)n(Cc2ccccc2F)c(=O)c2c1nc1n2CCN1Cc1ccco1 | -4.4% | -4.9% | -12.7 | 1.0% | ? | 8.28µM*
N#Cc1cccc(NC(=O)COC(=O)Cn2nc(-c3ccccc3)oc2=O)c1 | 3.9% | 17.2% | -65.4* | 1.1% | -16.3% | -1.2%
CN(C)c1cc(Cl)c2nonc2c1N | 50.1µM* | 8.6% | -34.7 | -2.7% | ? | ?
N#Cc1ccccc1Sc1ccccc1C(=O)OCC(N)=O | 6.3% | 8.9% | 12.7 | 1.2% | 4.6% | 23.4%
COc1cccc(N2CCN(c3ncccn3)CC2)c1 | -0.9% | 9.7% | 55.4 | 11.0% | 97.6% | /
